High-throughput results (PubChem)
JMJD2A Tudor inh = JMJD2A Tudor domain (human) inhibition; AlphaScreen JMJD2A-Tudor / H3K4me3 peptide binding; Potency, µM (highest dose often 114 µM), for inactives: top-dose activity change, negative = inhibition, usual class: inhibitors; 4.4% of 390,000 active; AID 504339; also: potency is read from the fitted curve at half-maximal effect; % is scaled to controls: 0 for no effect and ±100 for the full control effect; nearly all actives have a fitted effect of over 50% in size
HP1b binding inh = blocks HP1-beta chromodomain binding to methylated histone tails; AlphaScreen HP1-beta / biotin-H3K9me3 peptide binding; Potency, µM (highest dose often 114 µM), without a hit: top-dose activity change, negative = inhibition, most hits filed as inhibitors; 0.56% of 390,000 active; AID 540317; also: potency is read from the fitted curve at half-maximal effect; nearly all actives have a fitted effect of over 70% in size
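AlphaScreen: HP1-beta (50 nM) preformed 30 min with biotin-H3(1-18)K9me3 peptide (50 nM) in PBS pH 7.4, 0.01% Tween-20. Compound added for 30 min at RT, then streptavidin donor/nickel chelate acceptor beads (10 ug/mL) for 30 min.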
PI5P4K alpha inh = inhibitors of human PI5P4K alpha | P48426 | 1.2% of 330,000 active | max response, % | PI5P4Kalpha enzyme, ADP-Glo luminescence, 60 min; stronger effect = lower value | AID 652105; active = max response of -50% or lower; inconclusive = between -30% and -50%; inactive = -30% or higher; also: value at the top dose of about 77 µM; % is scaled to controls: 0 for no effect and ±100 for the full control effect
Target sequence (P48426 whole entry, looked up): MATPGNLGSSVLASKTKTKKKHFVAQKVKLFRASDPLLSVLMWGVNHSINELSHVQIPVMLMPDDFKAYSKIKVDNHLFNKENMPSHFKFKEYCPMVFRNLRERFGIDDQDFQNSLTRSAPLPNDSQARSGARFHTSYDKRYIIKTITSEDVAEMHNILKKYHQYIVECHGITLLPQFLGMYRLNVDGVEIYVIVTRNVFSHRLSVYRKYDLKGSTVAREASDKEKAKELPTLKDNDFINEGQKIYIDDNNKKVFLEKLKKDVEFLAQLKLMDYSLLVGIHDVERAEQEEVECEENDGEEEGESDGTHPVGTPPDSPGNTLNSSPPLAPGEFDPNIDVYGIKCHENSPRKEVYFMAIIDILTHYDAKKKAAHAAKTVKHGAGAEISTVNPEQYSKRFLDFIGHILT
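ADP-Glo luminescence end-point after a 60 min room-temperature kinase reaction. PI5P4Kalpha and substrate in HEPES pH 7.4 buffer with EGTA, 0.1% CHAPS and 5% DMSO; ATP at 5 microM final.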
PLK1 PBD block = blocks phosphopeptide binding to human PLK1 polo-box domain | P53350 | Plk1 PBD binding of FITC phosphopeptide, fluorescence polarization | Potency, µM, for inactives: max response, negative = inhibition, usual class: inhibitors | 2.8% of 360,000 active | AID 720504; also: potency is read from the fitted curve at half-maximal effect; series mostly up to about 57 µM; % is scaled to controls: 0 for no effect and ±100 for the full control effect; nearly all actives have a fitted effect of over 65% in size
G9a inh = G9a (human) methyltransferase inhibition; Q96KQ7; G9a H3K9 monomethylation, AlphaScreen, 2 h; Potency, µM (series often up to 102 µM), for inactives: top-dose activity, negative = inhibition, hits mostly inhibitors; 8.8% of 350,000 active; AID 504332; also: potency is read from the fitted curve at half-maximal effect; % is scaled to controls: 0 for no effect and ±100 for the full control effect; nearly all actives have a fitted effect of over 75% in size
Target sequence (Q96KQ7 913-1193 limits assumed): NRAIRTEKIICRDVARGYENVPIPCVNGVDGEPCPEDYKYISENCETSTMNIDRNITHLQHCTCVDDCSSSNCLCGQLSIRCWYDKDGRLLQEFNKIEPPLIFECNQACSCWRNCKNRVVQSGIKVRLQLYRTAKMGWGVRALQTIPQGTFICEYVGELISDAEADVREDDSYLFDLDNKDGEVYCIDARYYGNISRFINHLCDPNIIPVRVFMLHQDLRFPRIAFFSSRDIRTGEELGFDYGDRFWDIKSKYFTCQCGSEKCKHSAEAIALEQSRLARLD
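AlphaScreen read-out: biotin-H3K9 peptide (500 nM) methylation by 20 nM enzyme with 20 uM SAM, 2 h at room temperature after 15 min compound preincubation; anti-monomethyl H3K9 antibody plus donor/acceptor beads, 10 min dark.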
BAZ2B block = BAZ2B (human) inhibition | Q9UIF8 | AlphaScreen BAZ2B-H3K14Ac peptide displacement | Potency, µM (top dose mostly 114 µM), for the others: at the highest dose activity change, negative = inhibition, most hits filed as inhibitors | 4.4% of 360,000 active; also: potency is read from the fitted curve at half-maximal effect; % is scaled to controls: 0 for no effect and ±100 for the full control effect; nearly all actives have a fitted effect of over 60% in size
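Complex of BAZ2B and biotin-H3K14Ac (50 nM apiece) forms over 30 min at RT, then faces library compounds up to 110 uM for another 30 min; AlphaScreen beads added, 20 min dark incubation, luminescence read.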
Starred values were filed as active, the others as inactive; ? = inconclusive; nt = no result shown; ! = not confirmed by another sample; [ ] = remark or other dose. Shown are actives, neighbours in structure and some others; about 12% of the full set was active somewhere. Unless noted, calls follow the shape of the dose curve; as a rule, active = well fitted curve in the direction sought with a large enough effect; inconclusive = small, poorly fitted or top-dose-only effect, or another doubt; inactive = no such curve, though single readings can be large; an effect the other way counts as inactive or inconclusive.

SMILES	JMJD2A Tudor inh	HP1b binding inh	PI5P4K alpha inh	PLK1 PBD block	G9a inh	BAZ2B block
O=C(OCc1nc2scc(-c3ccccc3)c2c(=O)[nH]1)c1cccc([N+](=O)[O-])c1	?	?	-6	30µM*	40µM*	-2%
O=C(NCc1ccc(Cl)cc1)C1CCN(S(=O)(=O)c2cc([N+](=O)[O-])ccc2Cl)CC1	3%	18%	1	2%	45µM*	9%
CC1CCN(C(=O)CN2C(=O)NC(C)(c3ccc4ccccc4c3)C2=O)CC1 (configuration not stated)	-4%	29%	0	-2%	nt	nt
CCOc1cc(/C=N\NC(=O)OC(C)(C)C)ccc1OC(=O)c1ccco1	20µM*	-20%	-26	21µM*	-13%	nt
Cc1ccc(-c2nnn(CC(=O)NCC3CC3)n2)o1	-21%	17%	1	-5%	0%[59 µM]	10%
CC(C)C1=CC(=NS(=O)(=O)c2cccc([N+](=O)[O-])c2)C=C(C(C)C)C1=O	-21%	1%	1	-16%	-2%[59 µM]	7%
COc1cc(C(=O)Oc2ccc(C(=S)N3CCOCC3)cc2)cc(OC)c1OC	3%	9%	3	-16%	nt	0%
CN1CCN(/N=C/c2ccc(-c3ccccc3)cc2)CC1	40µM*	?	1	-19%	71µM*	22%
CCC(=O)Nc1nnc(SCc2ccc(F)cc2)s1	3%	46%	-5	-4%	8.9µM*	1%
O=[N+]([O-])c1ccc(OCC(O)CN(CCO)CCO)cc1 (configuration not stated)	-10%	24%	0	-13%	-18%[59 µM]	-7%
CN(C(=O)C1CCC(=O)N(C2CC2)C1)C1CCCCC1 (configuration not stated)	3%	29%	2	0%	71%	7%
Cc1c(NC(=O)Cc2ccc(Cl)cc2)cccc1-c1nc2cccnc2s1	-23%	-17%	nt	nt	?	-37%
O=C(CSc1nc2ccccc2s1)NNC(=S)Nc1ccc(Cl)cc1	-22%	-5%	3	-18%	40µM*	4%
COC(=O)CCc1sc(Nc2ccc(OC)cc2)nc1-c1ccc(OC)cc1	?	-16%	nt	nt	8.9µM*	-34%
Cc1ccc(-c2cn(-c3ccccc3)c(=S)[nH]2)cc1C	?	?	-5	30µM*	45µM*	32µM*
Cc1ccc2nc(SCC(=O)N3CCCCC3)nc(=O)n2c1	4%	15%	3	9%	9%[0.501 µM]	8%
CCCCN(CC)C(=O)/C=C/c1cccc([N+](=O)[O-])c1	-8%[11.4 µM]	-18%	-6	27µM*	15%	4%
CC1CN(S(=O)(=O)c2ccc(C(=O)Nc3nnc(-c4ccco4)o3)cc2)CC(C)O1 (configuration not stated)	-26%	51%	-1	-3%	?	?
NC(=O)c1ccc(NCCc2ccco2)cc1	nt	nt	-1	0%	nt	nt
O=C(CNC(=O)c1ccc(F)cc1)OCc1cc(=O)n2ccsc2n1	-16%	-5%	nt	nt	11%[59 µM]	0%
Cc1c(C(=O)N2CCCC2)oc2c1-c1nn(CC(=O)NCc3cccc(Br)c3)cc1CC2	1%	43%	nt	nt	?	-39%
COc1cccc(CNC(=O)CCN2C(=O)[C@@H]3Cc4ccccc4CN3C2=O)c1	?	?	-10	27µM*	24%[59 µM]	-18%
COCCn1nnnc1C(C(C)C)N1CCN(C(=O)c2ccco2)CC1 (configuration not stated)	45µM*	0%	-4	3%	-3%[12.7 µM]	-1%
CCn1c(SCC(=O)N/N=C/C=C\c2ccco2)nc2ccccc21	?	-11%	-22	-19%	16µM*	45µM*
C=CCn1c(-c2cc3c(s2)CCC(CC)C3)n[nH]c1=S (configuration not stated)	?	-15%	?	-17%	11µM*	-29%
SMILES	JMJD2A Tudor inh	HP1b binding inh	PI5P4K alpha inh	PLK1 PBD block	G9a inh	BAZ2B block
CCN(c1ccccc1)S(=O)(=O)c1cccc(C(=O)NCCN2CCOCC2)c1	-15%	28%	-1	-4%	34%[12.7 µM]	-4%
CCN(CC)CCOC(=O)c1ccc(N/C=C(/C#N)c2nc(-c3cccc(OC)c3)cs2)cc1	-11%	11%	0	-10%	28µM*	?
CCn1c2c(c(=O)n3ncc(C(=O)Nc4ccc(OC(F)(F)F)cc4)c13)CN(Cc1ccc(OC)cc1)CC2	-11%	22%[57 µM]	nt	nt	13µM*	-5%
CCCCS/C(=C(/C#N)C(N)=O)c1cc2c([nH]1)CCCC2	45µM*	?	-4	-15%	20µM*	40µM*
c1ccc(-c2nnc(SCc3nnc(-c4cccs4)o3)o2)cc1	-12%	26%	-9	-12%	?	50µM*
COc1ccc(N2CCN(c3ccc(NC(=O)/C=C\C(=O)O)cc3)CC2)cc1	-27%	9%	-11	4%	45µM*	?
O=C(O)c1cccc(N=NN2CCOCC2)c1	-7%	38%	3	-5%	16µM*	-23%
COc1ccc(N=C2SC(C(=O)N3CCN(c4ccc([N+](=O)[O-])cc4)CC3)CC(=O)N2C)cc1 (configuration not stated)	-12%	21%	1	-5%	nt	?
COc1ccc2c(c1)c1c(c(=O)n(-c3ccccc3C)c(=O)n1C)n2C	-14%	-4%	nt	nt	-22%[59 µM]	-3%
CC(=O)Nc1ccc(Oc2ccc(S(=O)(=O)N3CCCC3)cn2)cc1	-2%	24%	3	-14%	23%[2.33 µM]	-4%
CCC1=C(c2ccc(C)cc2)S(=O)(=O)N=C1N1CCC(C(=O)Nc2ccccc2C(=O)OC)CC1	-28%	?	nt	nt	9%[59 µM]	-14%
COc1ccc(NC(=O)C/C(C)=N/NC(=O)C(=O)Nc2cccc(Cl)c2C)c(OC)c1	-16%	34%	3	-11%	56µM*	27%
COc1ccc(CCCC(=O)Nc2ccc(F)cc2)cc1	?	?	-8	21µM*	9%[59 µM]	11%
O=C(Nc1nnc(-c2ccccn2)o1)c1ccc(Br)cc1	?	38%	4	0%	21%	?
O=C(c1cc(COc2ccc(F)cc2Cl)on1)N1CCCCCC1	16%	41%	4	4%	90%	35%
O=C(CSc1ccc(-c2ccco2)nn1)NCCc1ccccc1	-16%	51%	2	-8%	35µM*	-6%
COc1ccccc1CCNC(=O)C(=O)NCC(c1ccco1)S(=O)(=O)c1ccccc1 (configuration not stated)	-6%	14%	nt	nt	5%[59 µM]	-5%
O=C(O)COc1ccccc1C=NNC(=O)c1ccc(NS(=O)(=O)c2cccs2)cc1	?	0%	-57*	-1%	nt	nt
O=C(NNC(=O)c1ccc(-c2ccccc2)cc1)c1ccccc1	-28%	22%	-11	4%	-12%	3%
